Drawing on ChEMBL document CHEMBL3988442, “University of Dundee, Small-Polar-MMV Screening Library” (2021), this text covers Percent Effect for 39 compounds.

The target in the first assay is T1, Tyrosyl-tRNA synthetase, putative (Trypanosoma cruzi (strain CL Brener)) (UniProt Q4DSP6).
T1 sequence (whole entry): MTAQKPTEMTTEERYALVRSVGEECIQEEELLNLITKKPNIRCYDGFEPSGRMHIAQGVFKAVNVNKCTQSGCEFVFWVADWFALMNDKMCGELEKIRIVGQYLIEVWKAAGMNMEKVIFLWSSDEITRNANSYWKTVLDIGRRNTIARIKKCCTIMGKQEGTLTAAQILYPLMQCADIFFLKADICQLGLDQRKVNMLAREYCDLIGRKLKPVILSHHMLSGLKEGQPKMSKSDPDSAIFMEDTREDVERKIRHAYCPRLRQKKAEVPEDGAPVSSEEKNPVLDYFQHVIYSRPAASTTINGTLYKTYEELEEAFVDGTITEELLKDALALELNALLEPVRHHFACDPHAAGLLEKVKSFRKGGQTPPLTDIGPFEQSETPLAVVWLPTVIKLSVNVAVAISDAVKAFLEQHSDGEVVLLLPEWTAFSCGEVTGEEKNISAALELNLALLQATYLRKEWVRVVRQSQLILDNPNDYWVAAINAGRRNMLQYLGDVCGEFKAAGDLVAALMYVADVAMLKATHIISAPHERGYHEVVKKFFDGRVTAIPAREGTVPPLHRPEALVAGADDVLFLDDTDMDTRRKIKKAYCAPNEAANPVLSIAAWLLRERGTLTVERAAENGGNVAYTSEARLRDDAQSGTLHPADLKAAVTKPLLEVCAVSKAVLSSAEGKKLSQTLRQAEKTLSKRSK
The experiment in a line: Trypanosoma cruzi tyrosyl tRNA synthetase (TcYRS) SOP. In kind it is functional. Set-up: scale not given: direction of the effect not stated beside the values. The following applies: 30 µM.
`O=C(c1cccnc1N1CCOCC1)N1CCCC1Cn1cccn1` (stereo not drawn): the Percent Effect turned out to be 2.35%.

`CCN(C(=O)CN(C)C(c1cccc(F)c1)c1ccccn1)C1CC1` (stereo not drawn): the Percent Effect came out at 7.32%.

Regarding `Cc1nc(C2(NCC(=O)NCCc3cccs3)CCCC2)no1`, the Percent Effect was 15.6%.

As for `CO[C@H]1CN(C(=O)c2ccccn2)[C@@H]2CCCO[C@H]12`, the Percent Effect came out at 5.13%.

In the case of `CCO[C@@H]1CO[C@@]2(CCCN(C(=O)c3ccc(OC)c(F)c3)C2)C1`, the Percent Effect turned out to be 8.97%.

`CC(C)S(=O)(=O)c1nnc(CCNC(=O)OC(C)(C)C)o1`: the Percent Effect stood at 2.56%.

Consider `CCc1c(C(=O)NC2CCS(=O)(=O)C2)cnn1-c1ccc(F)cc1` (stereo not drawn), for which the Percent Effect worked out at 21.5%.

With `CCn1nccc1CNC(=O)NC1CCCCC1`, the Percent Effect amounted to 3.7%.

For `CN(Cc1ccsc1)C(=O)Nc1cccnc1N1CCCC1`, the Percent Effect was 3.7%.

For `CCCC1(CO)CCCN(c2ncccc2F)C1` (stereo not drawn), the Percent Effect is 12.2%.

Regarding `Cc1nc[nH]c1-c1nc2cc(S(=O)(=O)N3CCCC3)ccc2n1C`, the Percent Effect was found to be 17.5%.

Consider `CCNC(=O)N(C)Cc1ccc(SC)c(OC)c1`, for which the Percent Effect came to 3.66%.

Turning to `COCC(=O)N1CCC(c2nc3ccc(-c4ccccc4)cn3n2)CC1`, the Percent Effect was found to be 3.7%.

Regarding `CC(C(=O)NCc1ccnc(N2CCN(C)CC2)c1)n1cccn1` (stereo not drawn), the Percent Effect worked out at 7.32%.

For `CCc1c(C)nc2cc(C3CCN(Cc4ccccc4F)C3)nn2c1O` (stereo not drawn), the Percent Effect came out at 9.09%.

Regarding `O=C(COc1ccc(C(F)(F)F)cc1)NS(=O)(=O)c1cccnc1`, the Percent Effect is -4.88%.

With `CN(C)S(=O)(=O)c1ccc(OCCNCCn2cccn2)cc1`, the Percent Effect is -12.7%.

Regarding `O=C(CN1CCCC(O)C1)NC(=O)NCc1cccs1` (stereo not drawn), the Percent Effect was determined as 7.79%.

Consider `CCOc1ncccc1CNC(=O)N1CCCC1c1ccncc1` (stereo not drawn), for which the Percent Effect was determined as 13.6%.

The target in another assay is Chromo domain-containing protein 1 (Saccharomyces cerevisiae (strain ATCC 204508 / S288c) (Baker's yeast)) (UniProt P32657). In words: ScCHD-1 Enzyme Inhibition Assay. The settings on record: 30 µM. Set-up: scale not given: in the data most compounds retested in dose-response had high values. In kind it is functional.
Chromo domain-containing protein 1 (Saccharomyces cerevisiae (strain ATCC 204508 / S288c) (Baker's yeast)), sequence (P32657 whole entry, the tested form may be a part): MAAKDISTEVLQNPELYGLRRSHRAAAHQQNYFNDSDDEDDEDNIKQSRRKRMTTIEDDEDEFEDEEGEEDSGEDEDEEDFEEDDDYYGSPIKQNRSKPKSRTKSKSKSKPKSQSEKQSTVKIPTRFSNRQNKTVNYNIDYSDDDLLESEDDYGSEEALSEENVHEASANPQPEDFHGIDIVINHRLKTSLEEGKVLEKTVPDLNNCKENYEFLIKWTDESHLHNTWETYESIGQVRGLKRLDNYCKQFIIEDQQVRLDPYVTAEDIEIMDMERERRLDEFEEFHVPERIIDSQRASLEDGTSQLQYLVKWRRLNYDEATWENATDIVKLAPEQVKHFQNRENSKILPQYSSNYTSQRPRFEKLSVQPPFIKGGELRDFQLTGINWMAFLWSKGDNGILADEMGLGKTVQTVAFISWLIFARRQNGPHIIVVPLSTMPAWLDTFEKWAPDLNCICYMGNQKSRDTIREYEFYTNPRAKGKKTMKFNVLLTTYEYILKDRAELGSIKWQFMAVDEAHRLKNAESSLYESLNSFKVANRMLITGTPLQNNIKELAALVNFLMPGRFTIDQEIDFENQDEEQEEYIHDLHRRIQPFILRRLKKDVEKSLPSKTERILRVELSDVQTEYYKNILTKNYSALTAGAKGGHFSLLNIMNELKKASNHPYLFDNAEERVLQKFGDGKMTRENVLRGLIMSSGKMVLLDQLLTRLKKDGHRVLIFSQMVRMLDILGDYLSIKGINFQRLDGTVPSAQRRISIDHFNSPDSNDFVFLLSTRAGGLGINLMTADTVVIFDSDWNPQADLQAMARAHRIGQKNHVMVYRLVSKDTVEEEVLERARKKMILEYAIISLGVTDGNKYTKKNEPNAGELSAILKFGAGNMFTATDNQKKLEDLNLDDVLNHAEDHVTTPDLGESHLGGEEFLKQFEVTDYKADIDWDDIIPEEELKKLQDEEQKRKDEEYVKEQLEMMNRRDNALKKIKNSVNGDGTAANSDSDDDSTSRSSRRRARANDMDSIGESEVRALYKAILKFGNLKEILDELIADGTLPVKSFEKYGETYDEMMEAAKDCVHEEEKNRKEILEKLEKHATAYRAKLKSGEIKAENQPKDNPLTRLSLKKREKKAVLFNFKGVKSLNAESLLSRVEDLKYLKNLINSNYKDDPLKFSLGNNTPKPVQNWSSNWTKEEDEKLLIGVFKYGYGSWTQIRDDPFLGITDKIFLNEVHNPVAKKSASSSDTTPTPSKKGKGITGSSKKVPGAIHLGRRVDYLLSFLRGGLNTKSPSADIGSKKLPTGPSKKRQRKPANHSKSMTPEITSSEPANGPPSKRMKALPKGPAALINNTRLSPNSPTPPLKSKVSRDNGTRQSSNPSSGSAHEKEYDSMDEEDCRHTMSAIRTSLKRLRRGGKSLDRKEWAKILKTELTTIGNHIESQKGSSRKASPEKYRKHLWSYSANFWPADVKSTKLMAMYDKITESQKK
Take `CCn1cc(Br)c(C(=O)NCc2cccnc2)n1`: the Percent Effect was -1.44%.

For the compound `Cn1nc2c(cc1=O)CN(CCc1nc3ccccc3c(=O)[nH]1)CC2`, the Percent Effect was -7.87%.

For the compound `COc1cccc2c1OCC(CNC(=O)CSc1nc(N)n[nH]1)C2` (stereo not drawn), the Percent Effect was -3.99%.

For `COCCCNC(=O)CN(C)C(=O)c1cc(C)ccc1N(C)C(C)C`, the Percent Effect is -2.86%.

With `c1ccc2sc(CN3CCCC3c3noc(C4CC4)n3)nc2c1` (stereo not drawn), the Percent Effect came out at 6.83%.

With `COCCO[C@@H]1CCN(Cc2csc(C)n2)[C@H]1Cc1ccccc1`, the Percent Effect was -1.36%.

Consider `C[C@@H]1CN(C(=O)c2ccsc2)C[C@]12CCN(c1ccsc1)C2=O`, for which the Percent Effect turned out to be 0.408%.

Regarding `CC(O)CC(C)(C)CNC(=O)NCc1cccc(-n2cncn2)c1` (stereo not drawn), the Percent Effect was -0.141%.

As for `Cc1c(C(=O)NCC(C)C)nnn1-c1cccc2c1CCN(C)C2`, the Percent Effect was -0.534%.

In the case of `COc1ccc(CNCC(C)Oc2ccccn2)cc1Br` (stereo not drawn), the Percent Effect is -11.9%.

As for `Cc1ccc(CN2CCc3ncc(CNS(C)(=O)=O)n3CC2)o1`, the Percent Effect was -0.506%.

For the compound `Cc1nc(CN2CCCC(NCc3c(C)nc4sccn34)C2)no1` (stereo not drawn), the Percent Effect was -6.87%.

For the compound `Cc1cn2nc(N3CCCN(Cc4noc(C)n4)CC3)sc2n1`, the Percent Effect is -14.4%.

Regarding `CC(NC(=O)NCCNc1cnccn1)c1cccs1` (stereo not drawn), the Percent Effect is -11.5%.

For the compound `CCOCC1CN(Cc2cccc(C#N)c2)Cc2nccn2C1` (stereo not drawn), the Percent Effect was -1.98%.

For the compound `COc1ccc(OCc2nc(C(=O)N3CC[C@H](O)[C@@H](O)C3)co2)cc1`, the Percent Effect was -4.44%.

Turning to `O=C(CN1CCCC1Cn1cncn1)NCCc1c(F)cccc1F` (stereo not drawn), the Percent Effect was -10.6%.

On to `CN(C)c1ncnc2c1CCN(CC1CCOC1)CC2` (stereo not drawn), for which the Percent Effect is 0.421%.

Regarding `CC(C)N(CC(N)=O)Cc1csc(COc2ccc(F)cc2)n1`, the Percent Effect is -4.66%.

Take `Cc1nc(CN2CCCN(C(=O)c3ccccn3)CC2)oc1C`: the Percent Effect was -5.21%.

`O=C(c1cccnc1N1CCOCC1)N1CCCC1Cn1cccn1` (stereo not drawn): the Percent Effect was -12%.

For the compound `CCN(C(=O)CN(C)C(c1cccc(F)c1)c1ccccn1)C1CC1` (stereo not drawn), the Percent Effect is -10.2%.

Take `Cc1nc(C2(NCC(=O)NCCc3cccs3)CCCC2)no1`: the Percent Effect was -1.92%.

As to `CO[C@H]1CN(C(=O)c2ccccn2)[C@@H]2CCCO[C@H]12`, the Percent Effect was 3.83%.

Turning to `CCO[C@@H]1CO[C@@]2(CCCN(C(=O)c3ccc(OC)c(F)c3)C2)C1`, the Percent Effect was -7.2%.

For the compound `CC(C)S(=O)(=O)c1nnc(CCNC(=O)OC(C)(C)C)o1`, the Percent Effect was -8.11%.

On to `CCc1c(C(=O)NC2CCS(=O)(=O)C2)cnn1-c1ccc(F)cc1` (stereo not drawn), for which the Percent Effect is -5.38%.

Regarding `CCn1nccc1CNC(=O)NC1CCCCC1`, the Percent Effect was -2.19%.

Regarding `CN(Cc1ccsc1)C(=O)Nc1cccnc1N1CCCC1`, the Percent Effect was -2.06%.

In the case of `CCCC1(CO)CCCN(c2ncccc2F)C1` (stereo not drawn), the Percent Effect is -3.22%.

`Cc1nc[nH]c1-c1nc2cc(S(=O)(=O)N3CCCC3)ccc2n1C`: the Percent Effect is -5.76%.

For the compound `CCNC(=O)N(C)Cc1ccc(SC)c(OC)c1`, the Percent Effect worked out at 92.2%.

Regarding `COCC(=O)N1CCC(c2nc3ccc(-c4ccccc4)cn3n2)CC1`, the Percent Effect is -1.08%.

Turning to `CC(C(=O)NCc1ccnc(N2CCN(C)CC2)c1)n1cccn1` (stereo not drawn), the Percent Effect is -5.23%.

Regarding `CCc1c(C)nc2cc(C3CCN(Cc4ccccc4F)C3)nn2c1O` (stereo not drawn), the Percent Effect was -7.83%.

As to `O=C(COc1ccc(C(F)(F)F)cc1)NS(=O)(=O)c1cccnc1`, the Percent Effect was 4.47%.

On to `CN(C)S(=O)(=O)c1ccc(OCCNCCn2cccn2)cc1`, for which the Percent Effect was -41.4%.

Regarding `O=C(CN1CCCC(O)C1)NC(=O)NCc1cccs1` (stereo not drawn), the Percent Effect is -1.85%.

Turning to `CCOc1ncccc1CNC(=O)N1CCCC1c1ccncc1` (stereo not drawn), the Percent Effect is -7.62%.
